# Reference: PubChem BioAssay AID493191 (Broad Institute, 2011)
# In all, about 1,300 compounds went through this assay and about 330 (25%) were called active. These entries were drawn from the full list. Results with a measured potency or affinity are listed apart. A number with no mark means an inactive call. The rule behind the calls is not given here.
# Experiment: MALME3 melanoma cell viability loss, dose response, orthogonal assay for MITF inhibitor project, CellTiter-Glo, cherry-picked (AID 493191)
# Conditions: CellTiter-Glo luminescence, 24 h; series mostly up to 35 µM; activity change, negative = inhibition: at the top concentration
row,Structure (SMILES),"activity change, negative = inhibition"
1,CS(=O)(=O)N1CCN(c2nc3ccc(Cl)cc3s2)CC1,14.2%
2,CCCN1CCC(NCc2cn(C)nc2-c2ccc(Oc3ccccc3)cc2)CC1,-33.6%
3,CC(O)CNC(=O)C1CCN(Cc2ccc(OCc3ccccc3)cc2)CC1 (stereo not drawn),-0.748%
4,COC(=O)c1ccc(COc2ccc(C)cc2[N+](=O)[O-])o1,0.832%
5,Cc1ccccc1NC(=O)Cc1nc(COC(=O)c2ccc(S(C)(=O)=O)c([N+](=O)[O-])c2)cs1,-35.7%
6,Cc1ccc(-c2n[nH]c(=O)c3ccccc23)cc1S(=O)(=O)NCC1CCCO1 (stereo not drawn),-3.9%
7,C=CCNC(=O)Cn1nnc(-c2ccc(-c3ccc(OC)cc3)cc2)n1,-6.58%
8,O=C(N/N=C/C=C/c1ccccc1)c1ccccn1,6.57%
9,Cc1ccc(-c2cn3nc(C)c(C)nc3n2)cc1,-19.4%
10,Cc1ccc2oc(Nc3nc(C)c(C)c(C)n3)nc2c1,-2.9%
11,C=C1C(=O)C2=CC1CCC(=O)C1(C)CCC(OC(C)=O)C(C)(C)C1CC2O (stereo not drawn),-43.8%
12,N/C(=N\OC(=O)c1ccccc1Cl)c1cccc([N+](=O)[O-])c1,3.35%
13,O=C(NC(=S)Nc1ccccn1)c1cccc([N+](=O)[O-])c1,-0.338%
14,COC(=O)c1ccc(Nc2cc(C)nc3ccc(C)cc23)cc1,-5.79%
15,CCOc1ccc2nc(C)cc(Nc3cccc([N+](=O)[O-])c3)c2c1,-64.2%
16,Clc1ccc(-c2c[n+](Cc3cccc(Cl)c3)c3n2CCC3)cc1,-3.77%
17,O=c1c2ccccc2cnn1CCOc1ccccc1,-21.9%
18,CS(=O)(=O)c1ccc(C(=O)OCC(=O)NCc2cccs2)cc1[N+](=O)[O-],-38.8%
19,O=[N+]([O-])c1cc(C(F)(F)F)ccc1NCCc1ccccn1,3.81%
20,CS(=O)(=O)c1ccc2nc(NC(=O)c3ccccc3)sc2c1,-14%

row,Structure (SMILES),"activity change, negative = inhibition"
1,O=C(O)c1cccc(NC(=O)c2cccc(NC(=O)C3CCCO3)c2)c1 (stereo not drawn),2.35%
2,O=C(N/N=C/c1ccc([N+](=O)[O-])s1)c1ccccc1,-49.8%
3,Cc1ccc(C(=O)N/N=C\c2ccc([N+](=O)[O-])s2)cn1,-42.5%
4,C=C1CCC[C@]2(C)C[C@H]3OC(=O)C(CN4CCCCC4CO)[C@H]3CC12 (stereo partly drawn),18%
5,COc1cc(SC)ccc1C(=O)Nc1ncc(C)s1,-18.2%
6,O=C(NCc1ccccc1)C(=O)Nc1cccc(C(=O)O)c1,3.68%
7,CC(C)(C)c1cc(NCCCn2ccnc2)n2ncc(-c3ccccc3)c2n1,-26.9%
8,Nc1ccc(-c2nc3c(Cl)cc(N)cc3[nH]2)cc1,7.31%
9,Cc1c(C#N)c(O)n(CCO)c(=O)c1N=Nc1ccc2c(c1)COC2=O,-14.4%
10,CCN(CC)c1ccc(/C=N/NC(=O)c2cccc(S(=O)(=O)N3CCOCC3)c2)c(O)c1,-15.7%
11,CCSc1nnc(NC(=O)C2CCCCC2)s1,6.64%
12,O=C(CCl)N(Cc1cc(=O)[nH]c2ccccc12)c1ccccc1,-29.2%
13,O=C(CCl)N(c1ccccc1)c1c[nH]c2ccccc12,-41.4%
14,Fc1ccccc1-c1nc(-c2ccncc2)no1,-6.62%
15,Clc1cccc(-c2nc(-c3ccccn3)no2)c1,-33.8%
16,Clc1ccccc1CSc1nnc(-c2ccncc2)o1,-8.1%
17,CCOc1ccc(N(CC(=O)Nc2ccc(OC)cc2)S(C)(=O)=O)cc1,-6.34%
18,CCC(=O)Nc1cc2nn(-c3ccc(C)cc3)nc2cc1C,5.18%
19,CC(=O)SC(C[N+](=O)[O-])c1cn(C(C)=O)c2ccccc12 (stereo not drawn),-33.7%
20,CC1Cc2ccccc2N1C(=O)c1ccc(Br)o1 (stereo not drawn),-23.8%

row,Structure (SMILES),"activity change, negative = inhibition"
1,CCOC(=O)/C=c1/s/c(=C/c2ccc3cc(OC)ccc3c2)c(=O)n1CC(=O)NCC1CCCO1 (stereo not drawn),-15.4%
2,O=C(Nc1ccc(-c2cn3c(n2)SCC3)cc1)c1ccco1,-3.35%
3,C/C(=N\NC(=O)C1COc2ccccc2O1)c1ccccn1 (stereo not drawn),-16.7%
4,O=[N+]([O-])c1ccc(N/N=C/C=C/c2ccco2)cc1,-6.15%
5,C/C(=N\NC(=O)COc1ccccc1-c1ccccc1)c1ccccn1,-23%
6,O=C(NC1=NCCS1)C1COc2ccccc2O1 (stereo not drawn),-18.9%
7,C=CCOc1ccc(/C=C2\SC(=S)N(CCC(=O)O)C2=O)cc1,8.72%
8,Cc1c(C#N)c(NC(=O)CCl)n(Cc2cccs2)c1C,-41.2%
9,O=C(NCc1cccs1)c1nc2c(nnn2Cc2ccccc2Cl)c(=O)[nH]1,0.593%
10,CC(=O)Oc1c(C(=O)c2nnc(C)o2)c(=O)n(Cc2ccccc2)c2ccccc12,-19.6%
11,Cc1ccc(OCC(=O)N/N=C/c2ccc([N+](=O)[O-])o2)cc1,-39.6%
12,COc1ccc(/C=N/NC(=O)Cc2cccs2)cc1,-1.89%
13,Cc1occc1C(=O)N/N=C/c1ccc(OCc2ccccc2)cc1,-1.16%
14,Cc1ccc(SCCC(=O)N2CCC(C)CC2)cc1,7.77%
15,Cc1cc(/C=C(\C#N)C(=O)O)c(C)n1CC(C)C,11.7%
16,Cc1ccc(SCCSc2ncccn2)cc1,-13.9%
17,Nc1c(-c2ccccc2)cnc2c(-c3ccccc3)cnn12,-2.55%
18,COc1ccccc1OCCN1CSC(=S)N(C)C1,-42.5%
